Screening results: PubChem, National Center for Advancing Translational Sciences (NCATS)
AmpC inh det = Promiscuous and Specific Inhibitors of AmpC Beta-Lactamase (assay with detergent); P00811; purified AmpC, nitrocefin hydrolysis with detergent; Potency, µM (titrated, usually from 28.7 µM), inactives show at the highest dose activity change, negative = inhibition; 71,000 tested, 0.09% active; AID 584, 2007; active means well fitted curve in the direction sought with a large enough effect; inconclusive means small, poorly fitted or top-dose-only effect; further: on the % scale 0 is the no-effect control and ±100 the full control effect
Target sequence (P00811 whole entry, looked up): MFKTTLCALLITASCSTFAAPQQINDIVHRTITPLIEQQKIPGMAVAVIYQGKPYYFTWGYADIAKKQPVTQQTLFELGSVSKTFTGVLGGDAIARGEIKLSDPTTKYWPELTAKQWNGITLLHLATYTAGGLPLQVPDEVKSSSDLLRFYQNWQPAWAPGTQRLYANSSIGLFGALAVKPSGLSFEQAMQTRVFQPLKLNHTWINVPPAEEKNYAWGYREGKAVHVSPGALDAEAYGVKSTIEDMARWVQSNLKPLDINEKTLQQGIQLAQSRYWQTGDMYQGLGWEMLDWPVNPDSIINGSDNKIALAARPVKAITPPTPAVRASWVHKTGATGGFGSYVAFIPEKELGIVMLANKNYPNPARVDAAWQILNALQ
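E. coli AmpC (5.3 nM) in 20 mM phosphate pH 7.0 with 0.01% Triton X-100, preincubated 15 min RT with compound; nitrocefin (2 uL of 800 uM stock) hydrolysis followed by 480 nm absorbance every 20 s over 4 min.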
AmpC nodet inh = Promiscuous and Specific Inhibitors of AmpC Beta-Lactamase (assay without detergent). 71,000 tested, 1.8% active. Potency, µM (doses to about 28.7 µM), inactives show top-dose activity change, negative = inhibition. AmpC nitrocefin hydrolysis, absorbance 480 nm, no detergent; further: % of control where 0% means no effect
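AmpC, 20 mM phosphate pH 7.0; 15 min cpd preinc, RT; start with nitrocefin (800 uM stock); A480 kinetic read, 20 s intervals, 4 min. No-enzyme wells = negative control.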
SmPrx2 inh = Schistosoma Mansoni Peroxiredoxins (Prx2). Schistosoma mansoni peroxiredoxin 2 (Prx2). S. mansoni Prx2 activity coupled to TGR/GSH (TGR is thioredoxin glutathione reductase), NADPH fluorescence loss, qHTS. Potency, µM. 65,000 tested, 0.07% active. AID 448, 2006
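Enzyme mix: 100 uM NADPH, 25 nM TGR, 700 uM GSH, 50 nM Prx2 in 100 mM phosphate pH 7.4, 10 mM EDTA, 0.01% Tween-20. 15 min RT with compound; NADPH/GSH added, H2O2 starts reaction; NADPH fluorescence read 8 min.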
Anthrax LT inh = qHTS Assay for Anthrax Lethal Toxin Internalization; Cells, anthrax lethal toxin internalization, FRET ratio (460/530); Potency, µM (highest dose often 40 µM), for inactives: at the top dose activity change, negative = inhibition, usual class: inhibitors; 70,000 tested, 0.67% active; further: on the % scale 0 is the no-effect control and ±100 the full control effect; nearly all actives have a fitted effect of over 50% in size
The depositor's hits bear a star; [ ] = dose if it differs, or a comment. Hits are enriched below; roughly 2.4% of the tested compounds scored in any of these assays. Unless noted, the call rests on the fitted dose curve. Potency means the concentration at half of the fitted maximal effect.

What do the screens show for `CCCCSCCCNC(=O)CS(=O)Cc1nc(-c2cccc(C)c2)oc1C` (stereo not drawn)?
AmpC inh det: -3%; AmpC nodet inh: 107%; SmPrx2 inh: >57; Anthrax LT inh: 3%

What do the screens show for `COc1ccc(OC)c(NC(=O)C2COc3ccccc3O2)c1` (stereo not drawn)?
AmpC inh det: 10%; AmpC nodet inh: 8%; Anthrax LT inh: 13µM*

Results for CC1CCCCN1CCn1cnc2c([nH]c3ccccc32)c1=O (stereo not drawn) ?
AmpC inh det: 13%; AmpC nodet inh: 4µM*[single pt active]; SmPrx2 inh: >57; Anthrax LT inh: 1%

What do the screens show for `O=c1c2[nH]c3ccc(F)cc3c2ncn1CCN1CCN(Cc2ccccc2)CC1`?
AmpC inh det: 10%; AmpC nodet inh: 3.2µM*[single pt active]; SmPrx2 inh: >57; Anthrax LT inh: -10%

What do the screens show for `COC(=O)C(CC(=O)c1ccc(Br)cc1)n1ccnc1` (stereo not drawn)?
AmpC inh det: -4%; AmpC nodet inh: 7%; SmPrx2 inh: >57; Anthrax LT inh: 13µM*

How did CCC(C)NC(=O)CS(=O)Cc1nc(-c2ccccc2C)oc1C (stereo not drawn) do in these assays?
AmpC inh det: 11%; AmpC nodet inh: 4µM*[single pt active]; SmPrx2 inh: >57; Anthrax LT inh: -11%

How did NC=O do in these assays?
AmpC inh det: 9%; AmpC nodet inh: -10%; Anthrax LT inh: 4%

How did Oc1ccc(N=Cc2ccc(O)c(O)c2)cc1 do in these assays?
AmpC inh det: 5%; AmpC nodet inh: 13µM*; Anthrax LT inh: inconclusive

Results for COC(=O)c1sc2nc(-c3ccco3)ccc2c1N ?
AmpC inh det: -4%; AmpC nodet inh: -10%; SmPrx2 inh: >57; Anthrax LT inh: 3%

What do the screens show for `Cc1cccc(C2CC(c3ccccc3)Nc3ncnn32)c1` (stereo not drawn)?
AmpC inh det: 15%; AmpC nodet inh: 4µM*[single pt active]; SmPrx2 inh: >57; Anthrax LT inh: -1%

How did CC(C)(CCc1nc2ccccc2[nH]1)C(=O)O do in these assays?
AmpC inh det: 11%[5.75 µM]; AmpC nodet inh: 3%[5.75 µM]; SmPrx2 inh: >57; Anthrax LT inh: 2%[8 µM]

What do the screens show for `CCOC(=O)N1CCN(c2c(N3CCC(N4CCCCC4)CC3)c(=O)c2=O)CC1`?
AmpC inh det: 12%; AmpC nodet inh: 4µM*[single pt active]; SmPrx2 inh: >57; Anthrax LT inh: 11%

Results for COCCNC(=O)c1cc2c(-c3ccc(Cl)cc3)nn(C)c2s1 ?
AmpC inh det: 11%; AmpC nodet inh: 128%; SmPrx2 inh: >57; Anthrax LT inh: -22%

How did O=C(O)c1ccc2cc(-c3ccc(O)c(C45CC6CC(CC(C6)C4)C5)c3)ccc2c1 do in these assays?
Anthrax LT inh: 10µM*

How did O=C(COc1ccccc1F)c1ccc(O)cc1O do in these assays?
AmpC inh det: 5%; AmpC nodet inh: -14%; Anthrax LT inh: -26%

Results for Cc1ccc(C)c(NC(=O)c2nnn(Cc3ccccc3)c2N)c1 ?
AmpC inh det: 24%; AmpC nodet inh: -12%; SmPrx2 inh: >57; Anthrax LT inh: -8%

What do the screens show for `COc1ccc(NC(=O)[C@H](CCS(C)(=O)=O)N2Cc3ccccc3C2=O)c(OC)c1`?
AmpC inh det: 16%; AmpC nodet inh: 4µM*[single pt active]; SmPrx2 inh: >57; Anthrax LT inh: 7%

What do the screens show for `COc1ccc(S(=O)(=O)Cc2ccc(C(=O)N3CCN(Cc4ccccc4)CC3)o2)cc1`?
AmpC inh det: 12%; AmpC nodet inh: 109%; SmPrx2 inh: >57; Anthrax LT inh: -11%

What do the screens show for `CNc1nc(Nc2ccc(C(C)=O)cc2)nc(OC(C(F)(F)F)C(F)(F)F)n1`?
AmpC inh det: 2%; AmpC nodet inh: 38%; SmPrx2 inh: >57; Anthrax LT inh: 10µM*

What do the screens show for `CCOC(=O)c1cnc2c(C#N)c(C)nn2c1-c1ccccc1`?
AmpC inh det: 10%; AmpC nodet inh: 4µM*[single pt active]; Anthrax LT inh: -10%

How did COc1ccc(N2CSC3=C(C#N)C(c4cccs4)CC(=O)N3C2)cc1 (stereo not drawn) do in these assays?
AmpC inh det: -6%; AmpC nodet inh: -22%; SmPrx2 inh: >57; Anthrax LT inh: inconclusive

How did Cc1cc(NC(=O)c2noc3c2CCc2ccccc2-3)n(-c2ccccc2)n1 do in these assays?
AmpC inh det: 12%; AmpC nodet inh: 2.5µM*[single pt active]; SmPrx2 inh: >57; Anthrax LT inh: -11%

Results for O=C(NCc1ccc(F)cc1)c1cc2n(n1)C(C(F)(F)F)CC(C1CC1)N2 (stereo not drawn) ?
AmpC inh det: 11%; AmpC nodet inh: 4µM*[single pt active]; SmPrx2 inh: >57; Anthrax LT inh: -3%

Results for CCN1CCN(Cc2ccc(NC(=O)Nc3ccccc3OC)cc2)CC1 ?
AmpC inh det: 19%; AmpC nodet inh: 4µM*[single pt active]; SmPrx2 inh: >57; Anthrax LT inh: inconclusive

How did CC(C)C12CC[C@@]3(CC[C@H]4[C@@](C)(CCC[C@]4(C)C(=O)O)[C@@H]3C1)[C@@H](CN)C2 do in these assays?
AmpC inh det: -7%[5.75 µM]; AmpC nodet inh: 3%[5.75 µM]; SmPrx2 inh: >57; Anthrax LT inh: 3%[8 µM]

How did C[C@@H](C(=O)O)c1ccc(C[C@@H]2CCCC2=O)cc1 do in these assays?
AmpC inh det: -3%; AmpC nodet inh: 6%; SmPrx2 inh: >57; Anthrax LT inh: -8%

What do the screens show for `Cc1cc(C(=O)CN2CC(C)OC(C)C2)c(C)n1-c1ccccc1` (stereo not drawn)?
AmpC inh det: 13%; AmpC nodet inh: 4µM*[single pt active]; SmPrx2 inh: >57; Anthrax LT inh: 7%

What do the screens show for `CCc1cccc(NC2c3ccccc3C(=O)N2c2ccc(C)cn2)c1` (stereo not drawn)?
AmpC inh det: 8%; AmpC nodet inh: 43%; SmPrx2 inh: >57; Anthrax LT inh: inconclusive

What do the screens show for `Cc1nc2cc(-c3cccc(F)c3)nn2c(C)c1CCC(=O)NC(C)CCc1ccco1` (stereo not drawn)?
AmpC inh det: 13%; AmpC nodet inh: 130%; Anthrax LT inh: inconclusive

What do the screens show for `CCc1ccc(Cn2nnc(C(=O)Nc3cccc(C)c3)c2N)cc1`?
AmpC inh det: 10%; AmpC nodet inh: 4µM*[single pt active]; SmPrx2 inh: >57; Anthrax LT inh: -9%

How did Nc1ccc(N2CCCCC2)cc1N1CCCCC1 do in these assays?
AmpC inh det: 5%; AmpC nodet inh: 13%; SmPrx2 inh: >57; Anthrax LT inh: 0%

How did CCOc1ccc(NC(=O)CN2C(=O)COc3ccc(Cl)cc32)cc1 do in these assays?
AmpC inh det: 14%; AmpC nodet inh: 4µM*[single pt active]; SmPrx2 inh: >57; Anthrax LT inh: inconclusive

Results for COCCCNC(=O)c1cc2c(-c3ccc(Cl)cc3)nn(C)c2s1 ?
AmpC inh det: 6%; AmpC nodet inh: 143%; SmPrx2 inh: >57; Anthrax LT inh: -14%

Results for CC(C)CO/N=C1/C[C@@H](O)[C@@H](O)[C@@H]2[C@@H]3C(=O)N([C@@H](C)c4ccccc4)C(=O)[C@H]3CC[C@H]12 ?
Anthrax LT inh: -1%[8 µM]

How did Cc1cc(C(=O)CSc2nn(-c3ccccc3)c(=S)s2)c(C)n1Cc1ccco1 do in these assays?
AmpC inh det: -1%; AmpC nodet inh: 13µM*; SmPrx2 inh: >57; Anthrax LT inh: inconclusive

What do the screens show for `O=C(Cn1ncc2c1-c1ccccc1OC2)N(Cc1ccco1)C1CCCCC1`?
AmpC inh det: 11%; AmpC nodet inh: 81%; SmPrx2 inh: >57; Anthrax LT inh: -11%
